Measured values from PubChem BioAssay AID1621 (Southern Research Specialized Biocontainment Screening …, 2009).
The campaign covered roughly 290,000 compounds. About 60 (0.02%) were called active. Inconclusive results (about 1%) are left out. The rule behind the calls is not given here. Not all results are given here. Measured potencies and affinities stand elsewhere.

assay: inhibition of WNV-induced cytopathic effect – cell-based, CPE readout (AID 1621); settings: West Nile virus-infected cells, at 10 µM, stronger effect = higher value

CPE inhibition, inactive:
COCCn1nnnc1C(c1cccs1)N1CCN2CCCC2C1 (stereo not drawn) 0.23%
CCOC(=O)c1c(NC(=O)CSc2cccc[n+]2[O-])sc(C(=O)Nc2ccccc2)c1C -0.77%
CCOC(=O)c1c(N)sc(C(=O)Nc2ccccc2)c1C -0.25%
Cc1cnc(NC(=O)Cc2cccs2)s1 0.29%
COc1ccc(C2c3sc(=O)[nH]c3SC3C4CCC(C4)C23)cc1OC (stereo not drawn) 0.48%
CCc1cc(C(=O)N2CCc3c([nH]c4ccccc34)C2c2ccc(OC)cc2F)no1 (stereo not drawn) 19.3%
O=C(c1cc2ncccn2n1)N1CCc2c([nH]c3ccccc23)C1c1ccccc1F (stereo not drawn) 2.67%
C=CCn1c(SCC(=O)NNC(=O)Nc2ccc(C)cc2)nnc1-c1ccccc1 0.45%
O=C1CN2C(=Nc3ccc(Br)cc3C2c2ccccc2)CCN1 (stereo not drawn) -0.54%
c1ccc2c(c1)CN1CCCC1=N2 0.51%
CCN1CCc2nc3ccccc3c(C(=O)Nc3ccc(F)cc3)c2C1 -0.07%
Cc1ccc(OCC(O)Cn2c(N3CCCCC3)nc3c2c(=O)[nH]c(=O)n3C)cc1C (stereo not drawn) -0.27%
CCOC(=O)NN1C(=O)c2ccccc2NC1c1ccccn1 (stereo not drawn) 0.09%
O=C(Nc1ccccc1N1CCCC1)c1ccccc1Cl -1.13%
Cc1ccccc1/C=N/N1C(=O)CSC1=S 0.91%
Cc1ccc2[nH]c(=O)c(CN(CCCN(C)C)C(=O)Nc3cccc(Cl)c3)cc2c1 -1.48%
Cc1ccc2cc(CN(CCN(C)C)C(=O)Nc3ccc(Cl)cc3)c(=O)[nH]c2c1 2.9%
NC(=O)c1ccc(NC(=O)CSc2nnc(-c3cccnc3)n2Cc2ccco2)cc1 -0.08%
c1ccc(COC2CCCN(Cc3nc(Cc4ccccc4)no3)C2)cc1 (stereo not drawn) -1.71%
CC(=O)Oc1ccc2occ(-c3ccccc3)c2c1 -0.4%
CCN(CC)S(=O)(=O)c1ccc(NC(=O)c2cc(-c3ccccc3)nc3ccccc23)cc1 -0.41%
CCN(CC)S(=O)(=O)c1ccc(C(=O)O)cc1 0.13%
CCOC(=O)C1(Cc2ccccc2C(F)(F)F)CCN(C2CCN(C(C)=O)CC2)CC1 -1.08%
CCOC(=O)C1(Cc2ccccc2C(F)(F)F)CCN(C2CCCC2)CC1 -0.59%
CC1CCC2C(=O)N(c3cccc(C(=O)Nc4ccccc4Cl)c3)C(=O)C2C1 (stereo not drawn) 0.29%
Cc1ccc(S(=O)(=O)c2nc(-c3cccs3)oc2SCC(N)=O)cc1 2.11%
Cc1c(NC(=O)COC(=O)c2cc(-c3cccc4ccccc34)nc3ccccc23)c(=O)n(-c2ccccc2)n1C -0.96%
COc1ccc2cc(-c3cc(C(=O)OCC(=O)Nc4c(C)n(C)n(-c5ccccc5)c4=O)c4ccccc4n3)ccc2c1 -0.17%
COc1ccc(NS(=O)(=O)c2ccc(O)c(NC(=O)c3ccc(S(=O)(=O)N4CCCCCC4)cc3)c2)cc1 2.03%
COc1ccc(/C(N)=N/OC(=O)c2ccc(Br)o2)cc1 0%
CCn1c(SCC(=O)C(C)(C)C)nnc1-c1cccnc1 -0.07%
CNC(=O)C1CCN(S(=O)(=O)c2c(C)noc2/C=C/c2ccccc2F)CC1 -1%
CCN(CCN(C)C)C(=O)C1CCN(S(=O)(=O)c2c(C)noc2/C=C/c2ccccc2F)CC1 0.04%
O=C(CCn1c(=S)[nH]c2ccccc2c1=O)N1CCCCC1 0%
O=C(N/N=C\c1ccc(S(=O)(=O)O)o1)c1ccc2c(c1)OCO2 -0.67%
CCN1CCN(CCNC(=O)c2ccc(/C=C3/Sc4ccccc4N(Cc4ccccc4C)C3=O)cc2)CC1 -0.85%
O=C(NCCN1CCOCC1)c1ccc(/C=C2\Sc3ccccc3N(Cc3ccccc3F)C2=O)cc1 2.03%
CC(NS(=O)(=O)c1ccc(Cl)cc1)C(c1cccs1)N1CCN(C)CC1 (stereo not drawn) -0.37%
CCCCOc1cccc(C(=O)Nc2ccc(S(=O)(=O)Nc3nnc(CC)s3)cc2)c1 -0.64%
COc1ccc(N=C2CC(C)(C)CC(=O)/C2=C(/O)c2ccccc2)cc1 -0.15%
COC(=O)c1scc(C)c1NC(=O)Nc1ccccc1 1.33%
O=C(NC1CCCC1)C(c1cccs1)N(CC1CCCO1)C(=O)Cc1cccs1 (stereo not drawn) -0.52%
Cc1cc(C)c(S(=O)(=O)n2c([N+](=O)[O-])cnc2C)c(C)c1 1.59%
CN1CCN(C(=O)c2ccccc2NC(=O)c2sc3ccccc3c2Cl)CC1 -1.33%
CN1CCN(c2ccccc2NC(=O)c2sc3ccccc3c2Cl)CC1 -0.79%
O=C(O)C1CCCN1C(=O)Nc1ccc(F)cc1 (stereo not drawn) -0.08%
CCN1CCN(CCNC(=O)c2ccc3nc(-c4cccc(C)c4)c(-c4cccc(C)c4)nc3c2)CC1 -1.29%
COc1ccc(-c2nc3ccc(C(=O)NCCCN4CCOCC4)cc3nc2-c2ccc(OC)cc2)cc1 0.5%
c1ccc(OCCCCn2cnc3ccccc32)cc1 -0.39%
O=C(c1ccco1)c1cn[nH]c1-c1ccc(Cl)cc1O 0.03%
CC(=O)NCC(=O)NC(C(=O)Nc1ccc2c(c1)OCCO2)c1ccc(C)cc1 (stereo not drawn) -0.73%
CN(C)S(=O)(=O)c1cccc(NC(=O)c2cncc(Br)c2)c1 0.06%
Cc1ccc(S(=O)(=O)N(C)C)cc1NC(=O)c1ccncc1 0.43%
C/C=C/c1ccc(OCCCNC(C)CC)c(OC)c1 (stereo not drawn) -0.34%
CC(/C=C/c1ccco1)=N\NC(=O)CNc1cccc(C)c1 -0.57%
CCCCOP(=O)(c1ccc(N(C)C)cc1)C(O)c1ccc(OC)cc1 (stereo not drawn) -0.79%
Cc1ccccc1NC1=CC(=O)CC(C)(C)C1 -0.82%
COc1cc(CNC(C)(C)CO)cc(Br)c1OCc1ccccc1 -0.18%
COc1cc(CNC(C)(C)CO)cc(Br)c1OCc1ccc(Cl)cc1Cl 15.4%
CC1C(O)=C(c2nc3ccccc3[nH]2)C(=N)N1c1ccccc1 (stereo not drawn) 1.12%
CC(O)CNc1ccc(-c2n[nH]c(=O)c3ccccc23)cc1[N+](=O)[O-] (stereo not drawn) -1.06%
CCCn1c(SCC(=O)N(CC)CC)nnc1-c1ccncc1 -0.86%
O=C(NCCCN1CCCC1)c1cc2c(Cl)nc3ccccc3c2s1 0.85%
CC1CCN(CCCNC(=O)c2cc3c(Cl)nc4ccccc4c3s2)CC1 3.15%
CNC(=O)OC(C)CNS(=O)(=O)c1ccc(C)cc1 (stereo not drawn) -0.03%
CCc1c(C(=O)Nc2ncn(Cc3cccc(C)c3)n2)csc1C -0.2%
COc1ccccc1C(=O)NCCC(=O)NCCc1ccccc1 0.26%
Cc1cc(C)cc(NC(=O)[C@H](Cc2c[nH]c3ccccc23)NC(=O)[C@@H]2Cc3ccccc3CN2)c1 -1.23%
Cc1ccc(NC(=O)[C@H](Cc2ccccc2)NC(=O)[C@@H]2Cc3ccccc3CN2)c(C)c1 -0.41%
CCOC(=O)c1ccc(NC(=S)N(CCCN2CCN(CC)CC2)Cc2ccco2)cc1 -0.57%
COc1cc2c(cc1OC)-c1cc(Nc3ccc(C(=O)O)cc3)nc(=O)n1CC2 -0.34%
CC(C(=O)Nc1cccc(S(=O)(=O)N2CCOCC2)c1)N1CCN(c2ccc(F)cc2)CC1 (stereo not drawn) -1.17%
CCOCC(=O)Nc1cccc(SC)c1 0.36%
CCN(CCN1CCCC1)C(=O)c1cc(COc2ccccc2SC)on1 -1.45%
O=C(COc1ccc(Cl)cc1)NC1=NN(c2ccccc2)C(=O)C1 -0.49%
CN(C)CCCNc1nc(N)c([N+](=O)[O-])c(NC2CCCCC2)n1 1.01%
Nc1nc(NCCO)nc(NC2CCCCC2)c1[N+](=O)[O-] 1.53%
CC(C)OC(=O)CC(=O)CSc1nc(-c2ccc(F)cc2)cc(-c2ccccc2)c1C#N -0.46%
O=S(=O)(CCSc1ccc(C(F)(F)F)cn1)c1ccc(Cl)cc1 -0.47%
CCCN(CCC)CCCNC(=S)Nc1ccc2nc(N3CCN(C)CC3)cc(C)c2c1 0.29%
CCCN(CCC)CCCNC(=S)Nc1ccc2nc(N3CCN(CC)CC3)cc(C)c2c1 3.38%
CCC(C)NC(=O)C1CCCN(S(=O)(=O)c2ccc(-n3cnnn3)cc2)C1 (stereo not drawn) 0.81%
Cc1ccc(S(=O)(=O)NNC(=O)Nc2cccc(F)c2)c(C)c1 0.14%
